Pol kappa inh-1: blocks human DNA polymerase kappa activity | Q9UBT6 | purified Pol kappa, fluorescent DNA synthesis assay, 10 min | Potency, µM (top dose mostly 107 µM), inactives show at the highest dose activity, negative = inhibition, usual class: inhibitors | 400,000 compounds, 0.53% hits; further: potency means the concentration at half of the fitted maximal effect; on the % scale 0 is the no-effect control and ±100 the full control effect
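Enzyme at 10 nM met test compounds for 15 min at room temperature. Substrate addition (50 nM final) began the reaction, which was monitored by fluorescence at 0 and 10 min.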
WRN inhibitor: blocks human WRN helicase; Q14191; WRN helicase unwinding, fluorescent forked duplex, kinetic; Potency, µM (highest dose often 114 µM), for the others: top-dose activity change, negative = inhibition, hits mostly inhibitors; 360,000 compounds, 0.46% hits; AID 651768; further: potency means the concentration at half of the fitted maximal effect; on the % scale 0 is the no-effect control and ±100 the full control effect; nearly all actives have a fitted effect of over 55% in size
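Kinetic fluorescence helicase assay: unwinding of a quenched forked DNA duplex (100 nM final) with 2 mM ATP final raises red fluorescence (525/598 nm). Compounds sat 15 min at room temperature with 20 nM WRN beforehand.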
POLB inh: inhibitors of human DNA polymerase beta; P06746; Potency, µM (titrated, usually from 114 µM), without a hit: at the top dose activity change, negative = inhibition, actives largely listed as inhibitors; Pol beta primer extension/strand displacement, fluorescence kinetic; 340,000 compounds, 1.3% hits; further: potency means the concentration at half of the fitted maximal effect; on the % scale 0 is the no-effect control and ±100 the full control effect
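Kinetic readout of DNA synthesis with strand displacement by Pol beta. Compound and 10 nM enzyme sit 15 min at room temperature; 50 nM substrate starts the reaction, read immediately and at 10 min.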
L3MBTL1 inh: L3MBTL1 (human) inhibition | AlphaScreen L3MBTL1–H3K9me1 peptide binding | Potency, µM (titrated, usually from 57.1 µM), inactives show at the highest dose activity, negative = inhibition, actives largely listed as inhibitors | 230,000 compounds, 0.66% hits; further: potency means the concentration at half of the fitted maximal effect; on the % scale 0 is the no-effect control and ±100 the full control effect; nearly all actives have a fitted effect of over 60% in size
Target sequence (Q9Y468 whole entry, looked up): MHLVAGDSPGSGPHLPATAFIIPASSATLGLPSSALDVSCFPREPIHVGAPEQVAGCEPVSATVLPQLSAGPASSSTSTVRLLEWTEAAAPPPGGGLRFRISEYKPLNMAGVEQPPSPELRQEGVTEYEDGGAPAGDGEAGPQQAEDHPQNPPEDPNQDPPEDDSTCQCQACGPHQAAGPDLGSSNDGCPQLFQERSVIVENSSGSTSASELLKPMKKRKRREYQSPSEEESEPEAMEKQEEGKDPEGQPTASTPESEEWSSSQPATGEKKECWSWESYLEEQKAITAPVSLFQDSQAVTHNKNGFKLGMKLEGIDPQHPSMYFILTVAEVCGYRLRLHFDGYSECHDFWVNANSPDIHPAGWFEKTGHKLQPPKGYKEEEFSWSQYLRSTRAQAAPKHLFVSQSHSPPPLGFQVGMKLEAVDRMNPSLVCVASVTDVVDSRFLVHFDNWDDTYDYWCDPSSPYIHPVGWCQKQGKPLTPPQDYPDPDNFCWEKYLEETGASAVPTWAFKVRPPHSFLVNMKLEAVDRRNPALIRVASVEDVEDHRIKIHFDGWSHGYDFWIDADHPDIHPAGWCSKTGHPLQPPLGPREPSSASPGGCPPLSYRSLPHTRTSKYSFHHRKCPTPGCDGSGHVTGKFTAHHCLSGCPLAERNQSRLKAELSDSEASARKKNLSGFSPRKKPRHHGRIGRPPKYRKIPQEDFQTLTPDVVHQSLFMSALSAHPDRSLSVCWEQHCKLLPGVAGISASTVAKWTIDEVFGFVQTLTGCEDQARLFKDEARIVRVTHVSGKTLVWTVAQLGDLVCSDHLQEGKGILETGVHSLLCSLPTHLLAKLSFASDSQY
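L3MBTL1 (50 nM) pre-complexed 30 min with biotinylated H3(1-15)K9me1 peptide (75 nM), then compounds added for 30 min at room temperature; AlphaScreen streptavidin donor/nickel chelate acceptor beads (10 ug/mL final) read after 30 min dark incubation.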
POLI inh: DNA polymerase iota (human) inhibition. Q9UNA4. Pol iota fluorescent replication assay, 10 min. Potency, µM (highest dose often 115 µM), inactives show top-dose activity, negative = inhibition, hits mostly inhibitors. 390,000 compounds, 1% hits. AID 588590; further: potency means the concentration at half of the fitted maximal effect
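Pol iota at 10 nM preincubated 15 min with compounds at room temperature; reaction started with fluorescent substrate, 50 nM final. Fluorescence read kinetically at 0 and 10 min; buffer-only wells as negative control.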
Pol eta inh-1: inhibitors of human DNA polymerase eta; Q9Y253; recombinant Pol eta, fluorescent DNA replication assay; Potency, µM (doses to about 114 µM), without a hit: at the top dose activity change, negative = inhibition, actives largely listed as inhibitors; 390,000 compounds, 1.2% hits; AID 588591; further: potency means the concentration at half of the fitted maximal effect; on the % scale 0 is the no-effect control and ±100 the full control effect
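Fluorescent replication assay: 50 nM final substrate added after a 15 min room-temperature compound preincubation with 10 nM enzyme. Signal taken at 0 min and again at 10 min.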
GALK inh confirm: confirmation of human galactokinase (GALK) inhibitors. 150 compounds, 70% hits. AID 2015. Potency, µM (top dose mostly 115 µM), without a hit: at the top dose activity, negative = inhibition, usual class: inhibitors. purified GALK, Kinase-Glo ATP depletion luminescence. shares compounds with Pol eta inh-1
Redox cycling: redox cycling activity in phenol red-HRP assay; shares compounds with Pol eta inh-1; Phenol red-HRP H2O2 redox cycling, absorbance 600 nm; Potency, µM (titrated, usually from 115 µM), without a hit: at the highest dose activity change, negative = H2O2 signal, most hits filed as inhibitors; 150 compounds, 40% hits; AID 2035
HEK293 viability: counter-screen for GALK inhibitors: HEK293 cell cytotoxicity; HEK-293 viability, ATP luminescence (CellTiter-Glo), 24/48 h; shares compounds with Pol eta inh-1; AID 2547; 170 compounds, 10% hits; Potency, µM (top dose mostly 46.1 µM), without a hit: at the top dose activity change, negative = cytotoxicity, hits mostly inhibitors; further: potency means the concentration at half of the fitted maximal effect; on the % scale 0 is the no-effect control and ±100 the full control effect
Pol kappa inh-2: confirmation of human DNA polymerase kappa inhibitors. shares compounds with Pol eta inh-1. purified Pol-kappa, fluorescent strand-displacement substrate. Potency, µM, most hits filed as inhibitors. 920 compounds, 76% hits. AID 720501; further: potency means the concentration at half of the fitted maximal effect
Pol eta inh-2: Pol eta (human) inhibition, cherry-pick confirmation; Pol eta primer extension, TAMRA/BHQ fluorescence, 10 min; shares compounds with Pol eta inh-1; Potency, µM, hits mostly inhibitors; AID 720502; 2,600 compounds, 64% hits; further: potency means the concentration at half of the fitted maximal effect
Starred values were filed as active, the others as inactive; ? = inconclusive; nt = not tested or not shown; [ ] = another dose, or the depositor's remark. Hits are enriched below; roughly 2.5% of the tested compounds scored in any of these assays. The call rests on the fitted dose curve; in most records, active means well fitted curve in the direction sought with a large enough effect; inconclusive means small, poorly fitted or top-dose-only effect, or another doubt; inactive means no such curve, though single readings can be large; an effect the other way counts as inactive or inconclusive.

SMILES | Pol kappa inh-1 | WRN inhibitor | POLB inh | L3MBTL1 inh | POLI inh | Pol eta inh-1 | Pol eta inh-2 | others
Cc1ccc(C(C)NC(=O)c2ccc3c(c2)OCCO3)cc1C (stereo not given) | -6% | -9% | -10% | -2% | 106% | -17% | nt
c1ccc(-n2cc(CN3CCC(N4CCOCC4)CC3)c(-c3ccc4c(c3)OCO4)n2)cc1 | -15% | -10% | ? | 0% | 24% | 3% | nt
Cc1cccc(NC(=O)c2sc3nc(-c4cc5ccc(O)cc5oc4=O)[nH]c(=O)c3c2C)c1 | -3% | nt | ? | nt | 41% | ? | ?
CCc1cccc(NC(=O)CCS(=O)(=O)c2ccc(Br)cc2)c1 | 0% | ? | 7.1µM* | nt | -2% | 25µM* | 85* | Pol kappa inh-2=42*
CN=CC1=C(O)c2ccccc2C1=O | 1% | 0% | 30% | -3% | -12% | -8% | nt
COCCNC(=O)C(c1ccc(OC)cc1)N(Cc1ccco1)C(=O)CCC(=O)Nc1ccccn1 (stereo not given) | 0% | 6% | 51% | nt | -3% | -6% | nt
N#Cc1c(NC(=O)CCC(=O)O)sc2c1CCCCC2 | -13% | -30% | -10% | -10% | ? | ? | nt
O=c1[nH]c2cccnc2n1Cc1ccccc1 | -6% | 4% | 22% | nt | 9% | -15% | nt
CCN(CC(=O)Nc1ccccc1C(F)(F)F)C(=O)CCc1nc2ccccc2c(=O)[nH]1 | -16% | 1% | 12% | nt | 6% | 2% | nt
COc1ccc(NC(=O)c2ccc(Cl)nc2)cc1S(=O)(=O)N1CCOCC1 | -14% | 0% | nt | -5% | ? | -13% | nt
COC(=O)c1c(C)[nH]c(C(=O)COc2ccc3ccc(=O)oc3c2)c1C | -38% | -13%[11.6 µM] | nt | -2% | ? | 45µM* | ?
Cc1c(Cl)cnn1CC(=O)NC1C(=O)N2C(C(=O)O)=C(CSc3nnnn3C)CSC12 (stereo not given) | ? | -12%[11.6 µM] | 20µM* | nt | ? | 22µM* | 43*
Cc1nn(-c2ccccc2Cl)c(Cl)c1/C=N/Nc1cccc(C(=O)O)c1 | -18% | -16% | -3% | ? | -3% | -6% | nt
COc1cc(NC(=O)c2ccc3c(SCC(=O)O)c4c(nc3c2)CCCC4)cc(OC)c1OC | ? | -16% | ? | nt | ? | -7% | nt
COc1cc(C(CC(=O)N2CCCC2)c2c(OC)cc(OC)c3ccc(=O)oc23)cc(OC)c1OC (stereo not given) | ? | 1%[11.6 µM] | ? | nt | ? | 32µM* | 85*
CCOC(=O)c1ccc(NC(=O)Nc2cccc(C)n2)cc1 | -1% | 3% | 1% | -2% | -15% | -6% | nt
COc1ccc(C2=Nn3c(nnc3-c3ccccc3OC)SC2)cc1O[C@H]1CCOC1 | nt | nt | nt | nt | nt | nt | nt | Pol kappa inh-2=2.7*
N#CC1=C(N)Oc2n[nH]c(-c3cccnc3)c2C1c1ccc([N+](=O)[O-])o1 (stereo not given) | ? | ? | -2% | ? | ? | 28µM* | 67*
COc1cccc(/C=N/NC(=O)c2cc(-c3cccn3C)n[nH]2)c1O | -32% | ? | ? | -24% | ? | -10% | nt
O=C(NCc1ccc(F)cc1)c1ccc[nH]1 | -1% | -3% | 10% | 4% | 30% | -10% | nt
O=C(O)c1cc([N+](=O)[O-])cc2c1C=Cc1ccccc1O2 | ? | -4%[11.6 µM] | 56µM* | nt | ? | 28µM* | nt | Pol kappa inh-2=?
C[C@@H]1CN([C@H](C)CO)C(=O)CCCn2cc(nn2)CO[C@H]1CN(C)S(=O)(=O)c1cccs1 | nt | -11% | nt | nt | nt | nt | nt
COc1cc2ccccc2cc1C(=O)NC(=S)Nc1ccc(C(=O)O)cc1 | -10% | -13%[11.6 µM] | -18% | nt | 0% | 50µM* | ?
COc1ccc(N2CC(C(=O)Nc3nnc(SCCC4OCCO4)s3)CC2=O)cc1 (stereo not given) | -29% | -3% | 14µM* | nt | -14% | 35µM* | ?
Cc1ccc2cc(/C=N/NC(=O)c3ccccc3O)c(Cl)nc2c1 | -9% | 50µM* | 3%[57.1 µM] | 0% | 7% | 16µM* | ?
SMILES | Pol kappa inh-1 | WRN inhibitor | POLB inh | L3MBTL1 inh | POLI inh | Pol eta inh-1 | Pol eta inh-2 | others
CC(=C/c1ccccc1)/C=N/n1c(-c2ccncc2)n[nH]c1=S | 1% | -8% | -8% | -3%[11.4 µM] | 13% | -5% | nt
Cc1nnc(SCC(=O)NCc2cccc(F)c2)c2nn(-c3ccccc3)c(C)c12 | -2% | nt | 27% | nt | -1% | -1% | nt
CCC(=O)c1ccc(OCC(=O)O)c(OC)c1 | 4% | 9% | 1% | -16% | 6% | -6% | nt
O=C1NN(c2ccc(Br)cc2)C(=O)/C1=C\c1ccc(O)cc1O | -38% | -19% | 3% | -10% | ? | 4% | nt | GALK inh confirm=47µM*;Redox cycling=-3%;HEK293 viability=-4%
COc1ccccc1/C=C1\SC(=S)N(NS(=O)(=O)c2ccccc2)C1=O | -17% | -13%[57.1 µM] | -19% | nt | -19% | ? | nt
COc1ccc(OCCn2nnc3sc4c(c3c2=O)CCCC4)cc1 | ? | nt | 11µM* | nt | 71µM* | nt | ? | Pol kappa inh-2=?

Compound activity: PubChem BioAssay, National Center for Advancing Translational Sciences (NCATS)
